Data reported in PubChem BioAssay AID1117359 (Southern Research Institute, 2015).
Screen size: about 1,500 compounds; about 460 (31%) were called active.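 Rule for the calls: active = viability at or below 80% at any tested concentration, marking the compound as toxic; inactive = the rest.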 A selection follows. Measured potencies and affinities stand elsewhere.

Assay: viability loss in THP-1 monocytes – THP-1 cells, cytotoxicity control for Vif-APOBEC3G degradation inhibitor project, dose response (AID 1117359)
Conditions: THP-1 viability, CellTiter-Glo luminescence, 72 h; series mostly up to 40 µM

| SMILES | outcome |
| --- | --- |
| CC1CCC/C(=C\Nc2ccc(C(=O)O)c(O)c2)C1=O (configuration not stated) | inactive |
| CCNC(=O)COC(=O)c1cc(-c2ccco2)nc2ccccc12 | inactive |
| CN(C)[C@@H]1C(=O)C(C(=O)NCN2CCCC2)=C(O)[C@@]2(O)C(=O)C3=C(O)c4c(O)cccc4[C@@](C)(O)C3CC12 (some centres not stated) | inactive |
| Cc1cc(/C=C2\SC(=S)NC2=O)c(C)n1C | inactive |
| COC(=O)Cc1ccc(NC(=S)NNC(=O)C2CC2)cc1 | inactive |
| O=c1[nH][nH]c(=O)c2nc(Nc3ccccc3)ncc12 | inactive |
| CCN(CC)c1ccc(C=Nc2ccc(N(C)C)cc2)c(O)c1 | inactive |
| Cc1ccccc1NC(=O)Cc1nc(COC(=O)Cc2ccccc2F)cs1 | inactive |
| CN(C)c1ccc(/C=C/C#N)cc1 | inactive |
| CCCc1cc(=O)[nH]c(SCC(=O)c2c(C)[nH]c3ccccc23)n1 | inactive |
| COc1ccc(NC(=O)CSc2nc3c(cc2C#N)CN(C)CC3)cc1 | inactive |
| COc1ccc(NC2=NC(C)(CO)CS2)cc1 (configuration not stated) | inactive |
| COc1ccc(NC(=O)CCCSc2ccccc2)cc1 | inactive |
| CCOC(=O)/C(=C\c1ccccc1)NC(=O)c1ccccc1 | inactive |
| COc1ccc2cc(C3C(C#N)=C(N)OC(C)=C3C(C)=O)c(Cl)nc2c1 (configuration not stated) | inactive |
| Cc1ccc(C2C(C#N)=C(N)Oc3c2oc(CO)cc3=O)o1 (configuration not stated) | inactive |
| NS(=O)(=O)c1ccc(CCNC2CC(=O)N(Cc3ccccc3)C2=O)cc1 (configuration not stated) | inactive |
| CN(Cc1cn(C)nc1-c1cccc(Cl)c1)Cc1nccn1C | inactive |
| Nc1ccc(N2CCN(CCCCN3C(=O)C4CCCN4C3=O)CC2)cc1 (configuration not stated) | inactive |
| Nc1cc(C(=O)O)ccc1N1CCCCC1 | inactive |
| O=C(CN1C(=O)NC(c2ccc(F)cc2)C1=O)Nc1ccc2c(c1)OCCO2 (configuration not stated) | inactive |
| COc1cccc(NC(=O)N2CCN(c3nnnn3-c3ccccc3)CC2)c1 | inactive |
| O=C(Cn1c(=O)oc2ccccc21)N1CCN(S(=O)(=O)c2ccccc2)CC1 | inactive |

| SMILES | outcome |
| --- | --- |
| CC(C)(C)c1ccc(NC(=S)NCc2cccnc2)cc1 | inactive |
| O=S(=O)(c1ccc(OCC(O)CN2CCC(Cc3ccccc3)CC2)cc1)N1CCOCC1 (configuration not stated) | inactive |
| N/C(=N\OC(=O)COc1ccc([N+](=O)[O-])cc1)c1cccnc1 | inactive |
| C/C(=N\NC(=O)c1cnccn1)c1ccc([N+](=O)[O-])cc1 | inactive |
| O=C1CC(Nc2ccc(N3CCOCC3)cc2)C(=O)N1Cc1ccccc1 (configuration not stated) | inactive |
| Cc1cc(SCC2=NNC(=O)C2)c(Cl)cc1Cl | inactive |
| CCCCc1nc2sc3c(=O)[nH]cnc3c2c2c1CCCC2 | inactive |
| CC(C)Cc1nc2oc3c(NCC(C)O)ncnc3c2c2c1CCCC2 (configuration not stated) | inactive |
| CCCCc1cc(C(=O)Cc2ccccn2)c(O)cc1O | inactive |
| COc1ccc(C(=O)OCC(=O)c2c(N)n(C)c(=O)n(C)c2=O)cc1OC | inactive |
| NC(=O)C1Cc2ccccc2CN1C(=O)c1nn(Cc2ccccc2)c(=O)c2ccccc12 (configuration not stated) | inactive |
| Cc1cccc2nc(C(=O)Nc3cccc(C(=O)NC4CC4)c3)cn12 | inactive |
| Cc1onc(-c2ccccc2)c1CNC(=O)C1COc2ccccc2O1 (configuration not stated) | inactive |
| O=C(O)Cc1ccc(N=Nc2c(O)c(C(=O)O)cc3ccccc23)cc1 | inactive |
| Nc1cccc2cc(S(=O)(=O)O)ccc12 | inactive |
| O=C1CC(N2CCOCC2)C(=O)N1c1ccc(Cl)cc1 (configuration not stated) | inactive |
| O=C(O)c1ccc2c(c1)C1C=CCC1C(c1ccncc1)N2 (configuration not stated) | inactive |
| S=C1NC2(CCCCCC2)N=C1c1ccccc1 | inactive |
| CC(NC(=O)c1ccco1)C1CCCO1 (configuration not stated) | inactive |
| S=c1[nH]nc(Cn2nnc3ccccc32)n1-c1ccccc1 | inactive |
| C/C=C/c1ccc(OCC(=O)N2CCc3cc(OC)c(OC)cc3C2)c(OC)c1 | inactive |
| COc1cc(/C=N/NC(=O)c2ccc(NS(=O)(=O)c3cccs3)cc2)cc(OC)c1O | inactive |
| COc1ccccc1/C=C/C=C1N=C(/C=C/c2ccc(Cl)cc2)OC/1=O | inactive |

| SMILES | outcome |
| --- | --- |
| COc1cc(/C=C(\CC(=O)O)c2nc3ccccc3s2)cc(OC)c1O | inactive |
| CCc1ccccc1NC(=O)N1CCc2ccccc21 | inactive |
| CCN1CNC(=S)N(CCc2ccccc2)C1 | inactive |
| Cc1cc(C)n2nc(C(=O)OCC(=O)N(C)CC(=O)Nc3ccc(F)cc3)nc2n1 | inactive |
| CCN1CCN(C(=O)CN(C)S(=O)(=O)c2ccc(OC)c(C)c2)CC1 | inactive |
| CCOC(=O)CNC(=O)Cn1cnc2c(nnn2-c2ccc(F)cc2)c1=O | inactive |
| COC/C=C/C1=CC2=CC(=O)C(C)(OC(=O)C3CCCC3)C(=O)C2=CO1 (configuration not stated) | inactive |
| Clc1ccccc1N=Nc1ccccn1 | inactive |
| COc1cc(OC)c2c(c1O)OC(c1ccccc1)CC2=O (configuration not stated) | inactive |
| CCOC(=O)C1CCCC12Nc1cccc3cccc(c13)N2 (configuration not stated) | inactive |
| Cc1noc(C)c1COc1ccc(C(=O)OCC(=O)N2c3ccccc3NC(=O)C2(C)C)cc1 | inactive |
| CCOc1ccc(NC(=O)C2CCCN(S(=O)(=O)c3c(C)nn(C)c3C)C2)cc1 (configuration not stated) | inactive |
| CC(=O)c1sc(C(=O)O)c(-c2ccco2)c1-c1ccco1 | inactive |
| Cc1cc(CN2C(=O)c3ccccc3C2=O)cc(N2CCOCC2)c1 | inactive |
| O=C(CCN1C(=O)c2ccccc2C1=O)NCc1ccco1 | inactive |
| CCCC(=O)C1=C(N(C)c2ccccc2)CC(C)(C)CC1=O | inactive |
| O=C(Nc1cccnc1)c1sc(Nc2ccccc2F)nc1-c1ccccc1 | inactive |
| O=C(COc1ccccc1Cl)c1ccc[nH]1 | inactive |
| C/C(=N\n1c(C)nc2ccccc2c1=O)c1ccc(C)o1 | inactive |
| O=C1/C(=C\c2ccco2)NC(=S)N1c1ccccc1 | inactive |
| O=C(O)C(Cc1ccccc1)N1C(=O)/C(=C/C=C/c2ccco2)SC1=S (configuration not stated) | inactive |
| O=C(O)c1cc(N2N=C(C(F)(F)F)/C(=C/C=C/c3ccco3)C2=O)ccc1Cl | inactive |
| COC(=O)C1=C(C)N(Cc2ccccc2)C(=O)/C1=C\c1ccco1 | inactive |

| SMILES | outcome |
| --- | --- |
| COc1ccc(N=C2NC(=O)/C(=C\C=C\c3ccco3)S2)cc1 | inactive |
| O=C1NN(c2cccc(Br)c2)C(=O)/C1=C\c1ccccc1 | inactive |
| O=C(Nc1ccc(Cl)cc1)Nc1ccc(N2CCC(C(F)(F)F)CC2)nc1 | inactive |
| CC1CC(C)CN(C(=O)CSCC(=O)O)C1 (configuration not stated) | inactive |
| Cn1c(C(=O)N[C@@H](C(=O)O)c2ccccc2)cc2cc(Cl)ccc21 | inactive |
| C#Cc1ccc([C@H]2C=C(C(=O)N3CCOCC3)O[C@@H](OCc3ccc(CO)cc3)C2)cc1 | inactive |
| Cc1cc(=O)n2nc(N3CCCC(C(=O)NC4CCC(C)CC4)C3)sc2n1 (configuration not stated) | inactive |
| O=C(O)Cc1cccc(=O)c(O)c1C(=O)O | inactive |
| COc1cc(NC(=O)c2noc3c2CCC3)c(OC)cc1Cl | inactive |
| CCOC(=O)C(=O)NCc1ccc(/C=C2/N=C(C)C(C(=O)OCC)=C2O)o1 | inactive |
| CN(C)c1nc(OCCNC(=O)COc2ccc(Cl)cc2Cl)nc(N2CCOCC2)n1 | inactive |
| CC(=O)c1ccc(-c2nnc(CCC(=O)N(C)Cc3c(C)nc4ccccn34)o2)s1 | inactive |
| CC(=O)Nc1nnc(-c2c(-c3c(Cl)cccc3Cl)noc2C)o1 | inactive |
| CC1CCC/C(=C\Nc2ccc(O)cc2)C1=O (configuration not stated) | inactive |
| CCC1CCC2(CC1)NC(=O)N(CC(=O)Nc1ccc(OC)c(Cl)c1)C2=O (configuration not stated) | inactive |
| C=C(C)C(=O)Nc1cccc(C2=NOC3(C2)C[C@H](C(N)=O)N(C(=O)COc2ccc(Cl)cc2)C3)c1 (some centres not stated) | inactive |
| Cc1nc2nc(-c3ccco3)nn2c(C)c1Cl | inactive |
| CC(=O)Nc1ccc(N=Nc2ccccc2)cc1 | inactive |
| O=S(=O)(O)c1cc(O)c2ccc(Nc3ccccc3)cc2c1 | inactive |
| CCn1c(SC(C)C(=O)O)nc2sc3c(c2c1=O)CCC3 (configuration not stated) | inactive |
| COc1ccc(N/N=C(\C#N)C(=N)SCc2ccccc2)cc1 | inactive |
| CC(=O)c1ccccc1NC(=O)COC(=O)CN1C(=O)C2CCCCC2C1=O (configuration not stated) | inactive |
| Cc1cc2cc3c(=O)[nH]c(=O)nc-3n(CC(O)C(O)C(O)CO)c2cc1C (configuration not stated) | inactive |

| SMILES | outcome |
| --- | --- |
| CN(CCO)CC(O)CN(c1ccccc1)c1ccccc1 (configuration not stated) | inactive |
| Oc1cc2c(cc1O)[C@H]1c3ccc(O)c(O)c3OC[C@@]1(O)C2 | inactive |
| C(=C\c1ccco1)/c1ccc2ccccc2n1 | inactive |
| O=C(O)c1ccc(-n2cccc2/C=C2/NC(=O)N(c3cccc(Cl)c3)C2=O)cc1 | inactive |
| O=C(O)c1ccc(-n2cccc2/C=C2/NC(=O)N(c3ccccc3)C2=O)cc1 | inactive |
| COc1ccc(CCN2CC(C(=O)NCC(c3ccccc3)N(C)C)CC2=O)cc1OC (configuration not stated) | inactive |
| CN1CCN(C(=O)c2ccc(N(C)S(=O)(=O)c3cccs3)cc2)CC1 | inactive |
| Cc1c(O)cc2c(c1O)C(=O)CC(c1ccc(O)cc1)O2 (configuration not stated) | inactive |
| COC1=CC(=O)C(C2CC(=O)c3c(O)cc(O)cc3O2)=CC1=O (configuration not stated) | inactive |
| C(=N\Nc1nncn1/N=C/c1ccco1)/c1ccco1 | inactive |
| Cn1c(=O)c2c(ncn2CC(=O)N/N=C/C=C/c2ccco2)n(C)c1=O | inactive |
| COc1ccc2[nH]c(C(=O)O)c(CCN3C(=O)c4cccc([N+](=O)[O-])c4C3=O)c2c1 | inactive |
| COc1ccc(N2CCN(CC(=O)c3c(C)n(C)c4ccc(OC)cc34)CC2)cc1 | inactive |
| Cn1c2ccccc2c2ccc3c(c21)C(=O)C=CC3=O | inactive |
| Cc1ccc(N=Nc2ccc(N)cc2C)c(S(N)(=O)=O)c1 | inactive |
| O=C1CNC(=O)/C1=C/c1ccc(Br)cc1 | inactive |
| O=C(COC(=O)c1ccc(O)cc1O)NNC(=O)c1cccs1 | inactive |
| CC[n+]1ccc(C)c2cc(P(=O)(c3ccccc3)c3ccccc3)ccc21 | inactive |
| Cc1ccc(S(=O)(=O)n2ccc(=O)[nH]2)cc1 | inactive |
| O=C(CCS(=O)(=O)c1ccc(Br)cc1)NC1CCCC1 | inactive |
